# Hits are enriched below; roughly 1.2% of the tested compounds scored in any of these assays.
# TrxR1 substrate = rat thioredoxin reductase 1 substrate activity; O89049; purified TrxR1 substrate turnover, NADPH consumption readout; Potency, µM (highest dose often 114 µM); 0.01% of 390,000 active; AID 588456; note: nearly all actives have a fitted effect of over 50% in size
# Target sequence (O89049 whole entry, looked up): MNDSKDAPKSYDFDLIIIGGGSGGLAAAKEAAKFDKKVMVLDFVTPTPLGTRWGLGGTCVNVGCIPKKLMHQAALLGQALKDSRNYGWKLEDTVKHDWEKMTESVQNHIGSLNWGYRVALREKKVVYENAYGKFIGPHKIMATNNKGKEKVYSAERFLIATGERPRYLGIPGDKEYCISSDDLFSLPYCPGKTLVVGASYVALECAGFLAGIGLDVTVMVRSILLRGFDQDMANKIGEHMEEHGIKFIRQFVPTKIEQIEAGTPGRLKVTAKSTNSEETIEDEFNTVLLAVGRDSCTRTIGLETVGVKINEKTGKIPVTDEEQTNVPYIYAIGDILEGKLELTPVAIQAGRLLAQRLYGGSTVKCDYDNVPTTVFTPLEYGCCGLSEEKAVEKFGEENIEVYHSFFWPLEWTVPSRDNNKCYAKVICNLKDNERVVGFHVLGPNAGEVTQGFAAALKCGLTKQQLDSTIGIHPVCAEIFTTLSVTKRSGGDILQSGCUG
#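 Rat TrxR1, dispensed at 90 nM, was prereduced with 400 uM NADPH (final) for 5 min at ~22 deg C, then incubated with compound 15 min before 400 uM selenite. A first-read NADPH fluorescence drop versus no-compound background flagged substrates.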
# GLS inhibitor = blocks human kidney-isoform glutaminase activity. Potency, µM (series often up to 45.5 µM), usual class: inhibitors. 0.21% of 410,000 active. AID 624170. GLS enzymatic activity, qHTS titration. O94925
#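 Enzyme dispensed in phosphate buffer (45 mM, pH 8.2, 0.02% Tween-20), compounds pinned in, then 1 mM L-glutamine solution and the glutamate oxidase–HRP–Amplex Red mix added; fluorescence read immediately and again after 30 min at room temperature.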
# mIDH1 inhibitor = blocks human mutant IDH1 R132H enzyme; O75874; IDH1-R132H enzyme, NADPH consumption, diaphorase/resazurin fluorescence; Potency, µM (series often up to 76.6 µM), usual class: inhibitors; 0.093% of 390,000 active; AID 602179; note: nearly all actives have a fitted effect of over 65% in size
#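 IDH1-R132H (0.5 ug/mL) preincubated 30 min with compound, then NADPH (0.016 mM) and alpha-KG (2 mM) added; 80 min at RT, pH 7.5. Remaining NADPH coupled via diaphorase/resazurin to fluorescence (540/590 nm); concentration-response curves normalized to no-enzyme control.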
# TrxR1 inh = rat TrxR1 inhibition; 1% of 390,000 active; recombinant rTrxR1, NADPH fluorescence consumption, selenite substrate; Potency, µM (highest dose often 114 µM), actives largely listed as inhibitors; O89049; AID 588453; note: nearly all actives have a fitted effect of over 65% in size
#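 Rat TrxR1 (90 nM in the dispensed reagent) was pre-reduced with 400 uM NADPH for 5 min at room temperature, then incubated with compound for 15 min. After 400 uM selenite was added, NADPH fluorescence (Ex 340/Em 450 nm) was followed for 8 min.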
# Hits are given with their value; 0 = inactive; ? = inconclusive; - = no result given; ! = not confirmed by another sample; [ ] = remark or other dose. Calls come from the whole dose curve; as a rule, active = well fitted curve in the direction sought with a large enough effect; inconclusive = small, poorly fitted or top-dose-only effect, or another doubt; inactive = no such curve, though single readings can be large; an effect the other way counts as inactive or inconclusive.
SMILES,TrxR1 substrate,GLS inhibitor,mIDH1 inhibitor,TrxR1 inh
COCC(=O)Nc1nc2n(n1)C(c1ccccc1Cl)CC(c1ccc(OC)cc1)N2 (stereo not drawn),0,0,0,?
O=C(/C=C/c1ccccc1)/C=C/c1ccccc1,0,0,0,56µM
Cc1ccccc1C(=O)Nc1nnc(S(=O)(=O)N(C)Cc2ccco2)s1,0,0,0,44.7µM
CN(C)c1ccc(NC(N)=S)cc1,0,14µM,0,0
CC(=O)Nc1ccc(N/C(=N\S(=O)(=O)c2ccccc2)c2ccccc2)cc1,0,0,0,0
Cc1c(/C=C/c2ccnc3ccccc23)ccc(N(C)C)c1C,0,-,-,0[0.0914 µM]
COc1ccc2c(c1)CCc1c(C(=O)N3CCCCCC3)noc1-2,0,0,0,11.2µM
O=C(/C=C1\C(=O)Nc2ccccc21)/C=C1\C(=O)Nc2ccccc21,0,0,0,1µM
CCOC(=O)[C@H](CCc1ccccc1)N[C@H]1CCCN2CCC[C@@H](C(=O)O)N2C1=O,-,0,-,-
O=C(/C=C/c1ccccc1)c1ccccc1,0,0,0,?
COC1=CC(=O)C=C(OC)C1=O,0,0,0,32µM
COc1cc(CNC2CCCC2)cc(Cl)c1OCc1ccccc1Cl,0,0,0,89µM
O=C(CCl)Nc1ccccc1Sc1ccccc1,0,0,0,39.8µM
CCN1C(=O)CC(NC2CCN(C(=O)c3ccc(F)cc3)CC2)C1=O (stereo not drawn),0,0,0,0
c1ccc(-c2csc(NNC3=NCCCCC3)n2)cc1,0,0,0,0
O=C(c1ccccc1)C1CN(Cc2ccccc2)CCC1(O)c1ccccc1 (stereo not drawn),0,0,0,7.1µM
CCN(Cc1ccccc1)c1ncnc2c1nnn2C,0,0,0,0
COC(=O)C1=C(C)OC(N)=C(C#N)C1c1ccco1 (stereo not drawn),0,0,0,0
Cc1cccc(OCC(=O)N2CCc3ccccc3C2)c1,0,0,0,0
Cc1cc2nc(-c3cccc(NC(=O)COc4ccc(C(C)C)cc4)c3)oc2cc1C,0,0,0,0
Cc1cc(Cl)ccc1OCC(=O)Nc1cccc(-c2nc3ccccc3o2)c1,0,-,-,0
COc1ccc(OCCC(=O)Nc2cc(C)on2)cc1,0,0,0,0
CCOC(=O)CCCCC(=O)c1[nH]c(=O)[nH]c1C[n+]1ccc(C)cc1,0,0,0,?
O=C(N/N=C/c1ccc(F)cc1)c1cc(-c2ccccn2)nc2ccccc12,0,0,0,0
COc1ccc(N2Cc3ccccc3C2=O)cc1,0,0,0,0
SMILES,TrxR1 substrate,GLS inhibitor,mIDH1 inhibitor,TrxR1 inh
CCOC(=O)CS(=O)(=O)c1nc(-c2ccc(F)cc2)cc(C(F)(F)F)n1,0,0,0,?
O=C(CC(Nc1ccc(Cl)cc1Cl)C(=O)O)c1ccccc1 (stereo not drawn),0,0,0,25µM
CCS(=O)(=O)c1ncc(Cl)c(C(=O)Nc2ccccc2OC)n1,0,0,0,?
CN(C)c1ccc(/C=C/N2C=CCc3c2ccc2ccccc32)cc1,0,-,-,0
Cc1cc(S(=O)(=O)Nc2ccc(-c3ccc(N4CCCCCC4)nn3)cc2)c(C)cc1Cl,0,0,0,0
CN1CCc2c(OCC(=O)N3N=C(c4cccs4)CC3c3ccc(F)cc3)cccc2C1=O (stereo not drawn),0,0,0,14.1µM
C=C1C=CS(=O)(=O)N(C(CC(C)C)C(=O)OC)C1 (stereo not drawn),0,-,-,11µM
COc1ccc(OC)c(NC(=O)c2cccc3c2C(=O)N(C2CCCCC2)C3)c1,0,0,0,22µM!
O=C1C=CC(=O)N1CCNc1ncc(C(F)(F)F)cc1Cl,0,?,0,2µM
CCN1c2ccccc2NC2N=C(OC)C(c3ccccc3)C21 (stereo not drawn),0,0,0,20µM
CC(=O)c1cccc(OCc2cc(C(=O)N(C)CCC3CCOCC3)no2)c1,0,0,0,8.91µM
Cc1ccc(CNC(=O)C2CCN(S(=O)(=O)c3cccs3)CC2)o1,0,0,0,8.9µM
CC1=C(C#N)C(=O)NC(=O)/C1=C\c1ccc(-c2ccc(C)cc2[N+](=O)[O-])o1,0,?,0,16µM
CC(=O)c1cccc(OCc2cc(C(=O)N3C[C@@H](C)O[C@@H](C)C3)no2)c1,0,0,0,10µM

# Screens (PubChem)
